This is an account of results in PubChem BioAssay (EPA / NIEHS).

Experiment [1] is described as follows: ArunA_NOG_NeuriteLength: ArunA Biomedical's Neurite Outgrowth (NOG) Assay for Neurite Length (AID 2283757). The essentials: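 Total neurite length per neuron, from traced βIII-tubulin-labelled processes longer than 10 um on viable Hoechst-gated cells, was scored as decrease from DMSO. Cells were hESC (H9)-derived neurons given 48 h chemical exposure immediately after seeding.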

Experiment [2] is described as follows: ArunA_NOG_NeuritesPerNeuron: ArunA Biomedical's Neurite Outgrowth (NOG) Assay for Neurites Per Neuron (AID 2283758). The essentials: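 Differentiated human H9-derived neurons exposed to chemicals for 48 h from seeding, then stained with Hoechst and βIII-tubulin/DyLight 488. Automated imaging counted neurites (processes >10 um) per valid neuron; loss of signal versus DMSO scored.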

Experiment [3] can be described thus: ArunA_NOG_BranchPointsPerNeurite: ArunA Biomedical's Neurite Outgrowth (NOG) Assay for Branch Points Per Neurite (AID 2283759). The essentials:
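Automated image analysis traced neurites (processes >10 um) from valid cell bodies after Hoechst and βIII-tubulin staining. hNN cells from H9 embryonic stem cells, 48 h exposure. Fitted bidirectionally against DMSO.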

A short description of experiment [4]: ACEA_AR_agonist_AUC_viability: ACEA Biosciences xCELLigence Real-Time Cell Analysis on Androgen Receptor Agonism for Viability (AID 2283775).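 On AC50: viability read 80 hours after compound addition.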 Put shortly: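 22Rv1 cells; impedance growth kinetics; 8-pt 1:4 dilutions from 100 uM top final, ≤0.5% DMSO; n = 2; 80 h read; AUC viability, loss-of-signal vs DMSO.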
Experiment [5] is described as follows: ACEA_AR_antagonist_AUC_viability: ACEA Biosciences xCELLigence Real-Time Cell Analysis on Androgen Receptor Antagonism for Viability (AID 2283776).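 Further: 22Rv1 human prostate cancer cells growing on impedance electrode plates; area under impedance growth curve at 80 h after dosing as viability; hits lower the growth signal relative to DMSO meaning cytotoxicity.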 Put shortly:
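Viability endpoint from label-free cell-index monitoring: 22Rv1 cultures treated with an eight-point 1:4 dilution series starting at 100 uM final, AUC at 80 h fitted against DMSO.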

The nature of experiment [6]: STM_H9_NormalizedViability: Cytotoxicity Assessment at 120 hours in the Stemina devTOX quickPredict H9 human embryonic stem cell (hESC)-based Assay (AID 2283784). The essentials:
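Viability of the cell layer was taken from live-cell protease cleavage of a fluorogenic substrate after compound exposure of undifferentiated H9 stem cells, with replenishment each 24h. Fluorescence was normalized to vehicle (0.1% DMSO).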

Experiment [7] concerns the target Luciferin 4-monooxygenase (Photinus pyralis) (UniProt P08659). In words: CCTE_Simmons_QuantiLum_inhib_2: CCTE's Firefly Luciferase Inhibition Assay, Simmons Lab (AID 2283767).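 On AC50: potency for inhibitors that lower luciferase luminescence relative to DMSO.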 The essentials: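 First, 5 ng purified luciferase in phosphate buffer with BSA is dispensed per well. Next, test chemicals (5 nM to 87.5 uM final, 0.5% DMSO) are added and incubated 30 min at 37C in darkness. Finally, luciferin reagent is injected and luminescence read kinetically.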

Experiment [8] can be described thus: ACEA_ER_AUC_viability: ACEA Biosciences xCELLigence Real-Time Cell Analysis on Estrogen Receptor Agonism for Viability (AID 2283782).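 Further: hit means loss of impedance signal meaning reduced cell growth or viability.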 The essentials: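 Read-out: real-time electrical impedance (RT-CES) area under curve, loss of signal taken as reduced viability, normalized to DMSO baseline. T-47D cells, charcoal-stripped serum medium, compounds up to 100 uM final, continuous exposure, 80 h.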

A further experiment addresses AR (gene 367) (UniProt P10275). Put plainly: ACEA_AR_agonist_80hr: ACEA Biosciences xCELLigence Real-Time Cell Analysis on Androgen Receptor Agonism for Proliferation (AID 2283783).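 Further: hits increase impedance growth signal above DMSO baseline.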 Put shortly:
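Impedance (RT-CES) growth signal at 80 h post-dose; 22Rv1 cells, 8-pt 1:4 series, top 100 uM final, DMSO ≤0.5%; duplicate plates; gain-of-signal fit relative to DMSO baseline.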

Records with an inconclusive call do not appear. Activity calls are given as the source filed them. How the source made its calls: active means hit-call score of the fitted dose curve at least 0.9, where 1 is the maximum; inconclusive means response in the unintended direction; inactive means score below 0.9.

Chain of Luciferin 4-monooxygenase (Photinus pyralis) (P08659 whole entry, looked up): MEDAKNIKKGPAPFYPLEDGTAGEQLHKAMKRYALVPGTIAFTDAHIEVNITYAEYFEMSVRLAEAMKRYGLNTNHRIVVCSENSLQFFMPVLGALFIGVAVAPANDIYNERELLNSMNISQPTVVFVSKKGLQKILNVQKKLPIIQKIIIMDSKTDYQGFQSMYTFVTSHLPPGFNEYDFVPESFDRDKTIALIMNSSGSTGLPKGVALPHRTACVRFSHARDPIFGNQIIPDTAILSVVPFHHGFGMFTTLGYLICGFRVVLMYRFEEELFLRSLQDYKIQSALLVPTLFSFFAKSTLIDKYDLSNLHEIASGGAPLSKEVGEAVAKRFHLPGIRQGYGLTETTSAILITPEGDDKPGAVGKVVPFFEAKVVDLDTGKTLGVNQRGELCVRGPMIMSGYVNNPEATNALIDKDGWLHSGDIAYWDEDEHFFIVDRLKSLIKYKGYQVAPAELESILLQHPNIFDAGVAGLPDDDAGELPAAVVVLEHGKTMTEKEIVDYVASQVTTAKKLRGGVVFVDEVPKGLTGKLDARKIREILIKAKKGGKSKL
Chain of AR (gene 367) (P10275 whole entry, looked up): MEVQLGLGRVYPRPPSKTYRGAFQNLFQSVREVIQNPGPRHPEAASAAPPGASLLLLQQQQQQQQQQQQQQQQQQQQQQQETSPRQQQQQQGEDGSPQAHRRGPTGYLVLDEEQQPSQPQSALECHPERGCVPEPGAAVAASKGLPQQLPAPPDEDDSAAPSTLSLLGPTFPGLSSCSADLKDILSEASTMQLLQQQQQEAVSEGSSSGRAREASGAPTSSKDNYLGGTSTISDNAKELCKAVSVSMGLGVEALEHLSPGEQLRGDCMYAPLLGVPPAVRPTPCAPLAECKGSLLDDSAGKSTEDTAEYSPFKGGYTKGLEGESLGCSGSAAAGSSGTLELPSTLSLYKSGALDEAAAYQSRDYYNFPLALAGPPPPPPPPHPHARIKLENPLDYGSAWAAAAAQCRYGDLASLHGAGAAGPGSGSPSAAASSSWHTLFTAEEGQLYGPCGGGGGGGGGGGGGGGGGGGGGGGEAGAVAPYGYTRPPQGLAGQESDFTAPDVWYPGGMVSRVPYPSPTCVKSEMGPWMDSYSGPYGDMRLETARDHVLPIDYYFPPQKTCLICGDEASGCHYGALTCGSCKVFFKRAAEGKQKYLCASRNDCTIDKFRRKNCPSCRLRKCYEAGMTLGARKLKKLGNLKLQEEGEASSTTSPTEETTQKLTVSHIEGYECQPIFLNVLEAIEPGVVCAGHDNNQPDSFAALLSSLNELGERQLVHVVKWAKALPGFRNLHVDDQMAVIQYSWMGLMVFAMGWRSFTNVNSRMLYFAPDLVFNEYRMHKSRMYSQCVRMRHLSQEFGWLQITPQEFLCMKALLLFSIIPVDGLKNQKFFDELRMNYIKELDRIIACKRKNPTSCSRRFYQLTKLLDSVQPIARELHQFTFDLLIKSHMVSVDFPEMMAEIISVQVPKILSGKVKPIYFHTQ

Regarding `COC(=O)c1ccc(O)cc1`, the concentration at half-maximal activity (AC50) (usually the concentration at which the activity in the assay is half-maximal) is 18.1 µM (active) in [1], 17.4 µM (active) in experiment [2], 14.8 µM (active) in [3] and 12.7 µM (active) in experiment [5]. Besides, the compound was classed as inactive in [4] and in experiment [6].
In the case of `CNC(=O)[C@H]1O[C@@H](n2cnc3c(NCc4cc(Cl)ccc4OCc4cc(C)no4)ncnc32)[C@H](O)[C@@H]1N`, the result in experiment [7], in [4], in [5] and in experiment [8] was inactive.
With `Oc1ccc2ccccc2c1N=Nc1ccccc1`, the compound was called inactive in experiment [3] and in experiment [5]. Further, the results for the AC50 in experiment [7] and in experiment [6] were 12.6 µM (active) and 0.992 µM (active), respectively.
Take `OC[C@@H](O)[C@@H](O)[C@H](O)[C@H](O)CO`: the outcome in [2], in [5] and in experiment [6] was inactive. For the same compound, in experiment [3], the AC50 was 9.92 µM (active).
On to `Nc1ccc(S(=O)(=O)c2ccc(N)cc2)cc1`, for which the outcome in experiment [7] and in experiment [4] was inactive.
Regarding `Cc1cc(=O)[nH]c(=S)[nH]1`, the AC50 was 53.8 µM (active) in experiment [7] and 9.94 µM (active) in [5]. The call in [4] and in [8] was inactive.
Regarding `Cc1cc(NC(=O)C(=O)O)cc(C)c1Oc1ccc(O)c2c1CCC2`, the concentration at half-maximal activity (AC50) in experiment [7] was 79.3 µM (active). Further, the result (with AR (gene 367); in experiment [6]) was inactive.
Regarding `Cc1c(C(=O)O)c(O)cc2c1C(=O)c1c(O)c([C@@H]3O[C@H](CO)[C@@H](O)[C@H](O)[C@H]3O)c(O)c(O)c1C2=O`, the AC50 in [7] was 18.5 µM (active). In addition, the result in experiment [6] was inactive.
For the compound `CC1(C)CC(N=C=O)CC(C)(CN=C=O)C1` (stereo unspecified), the AC50 in experiment [4] was 25.5 µM (active). For the same compound, the compound was called inactive in [5].
As for `CC(=O)OC/C=C(\C)CCC=C(C)C`, the outcome in experiment [4], in experiment [5] and in experiment [8] was inactive.
Regarding `COc1cc(-c2nc(NC(=O)c3cc4cc(C)cc(C)c4n3CC(=O)O)sc2CCC2CCCCC2)c(OC)cc1Cl`, the AC50 in experiment [4] was 9.71 µM (active); in [5], 9.23 µM (active); in experiment [8], 11.4 µM (active).
As for `COc1ccc(S(=O)(=O)N2C(=O)[C@@](c3ccccc3OC)(N3C[C@H](O)C[C@H]3C(=O)N(C)C)c3cc(Cl)ccc32)c(OC)c1`, the AC50 in experiment [4] is 20.3 µM (active); in experiment [5], 20.5 µM (active); in [8], 24.3 µM (active). For the same compound, the outcome in experiment [6] was inactive.
On to `CN1CCN(Cc2cc(-c3ccc4[nH]c(=O)oc4c3)co2)[C@@H](c2ccc(F)cc2)C1`, for which the AC50 in experiment [8] was 50.8 µM (active). The result in experiment [6] was inactive.
Turning to `COc1cc(C=O)ccc1O`, the compound was called inactive in the experiment with AR (gene 367).
Take `Cc1ccc(C(C)C)c(O)c1`: the outcome in [4], in experiment [5] and in [8] was inactive.
On to `Clc1cc(Cl)c(Cl)cc1Cl`, for which the call in [4], in experiment [5] and in experiment [8] was inactive.
Take `CC(CO)OC(C)CO` (stereo unspecified) (tested in a mixture with another compound): the call in experiment [4] and in [6] was inactive.
For the compound `O=c1[nH]cc(F)c(=O)[nH]1`, the values for the AC50 in experiment [4], in [5] and in experiment [6] were 2.42 µM (active), 1.76 µM (active) and 3.17 µM (active), respectively.
Take `Oc1ccc2c(c1)OC[C@@H](N1CCC(O)(c3ccc(F)cc3)CC1)[C@H]2O`: the result in [4], in [5] and in experiment [8] was inactive.
For the compound `Cc1ccc(Cl)cc1`, the compound was called inactive in experiment [8].
As for `Cc1nc(-c2ccc3c(c2)CCN(CCC2CCC(NC(=O)/C=C/c4ccc(F)cc4)CC2)CC3)no1` (stereo unspecified), the call in [4], in [8] and in [6] was inactive. The AC50 in [5] is 16.8 µM (active).
Consider `CCCCCCOCCO`, for which the compound was called inactive in experiment [5].
In the case of `O=C(N[C@@H](Cc1ccccc1)[C@@H](O)C(=O)N1C[C@@H](O)[C@@H](O)C1)c1cc2cc(Cl)ccc2[nH]1`, the AC50 in experiment [4] is 69.6 µM (active); in experiment [5], 30.9 µM (active); in experiment [8] it was 55.2 µM (active).
For the compound `CC(=O)OCCOCCOCCOC(C)=O`, the compound was called inactive in [5].
As to `COCCOCCOC`, the outcome (in experiment [5]; in the experiment with AR (gene 367); in [6]) was inactive.
As to `C=CCOC(=O)c1ccccc1C(=O)OCC=C`, the result in [5] and in experiment [6] was inactive.
Consider `CNCc1cc(F)ccc1Oc1ccc(Cl)c(Cl)c1`, for which the AC50 was 75.9 µM (active) in [4], 67.4 µM (active) in [5] and 29.9 µM (active) in experiment [8].
With `COc1cccc2c1C(=O)c1c(O)c3c(c(O)c1C2=O)C[C@@](O)(C(=O)CO)C[C@@H]3O[C@H]1C[C@H](N)[C@H](O)[C@H](C)O1`, the AC50 is 0.0985 µM (active) in [4] and 0.0588 µM (active) in [5]. Moreover, the compound was called inactive in [8].
Take `COc1ccc2c(c1)c(CC(=O)O)c(C)n2C(=O)c1ccc(Cl)cc1`: the AC50 in experiment [4] is 37 µM (active); in experiment [5] it was 25.4 µM (active); in [6], 78.1 µM (active).
Take `CCCCCCCCCCO`: in experiment [5], the call was inactive.
With `COc1cc(/C=C/C(=O)CC(=O)/C=C/c2ccc(O)c(OC)c2)ccc1O`, the AC50 is 27 µM (active) in [4] and 23.2 µM (active) in [5]. Moreover, the call (in [8]; with AR (gene 367)) was inactive.
With `CCOC(=O)C(C)(C)Oc1ccc(Cl)cc1`, the compound was called inactive in experiment [4] and in experiment [5].
Regarding `CCCCCCC(=O)OCC`, the half-maximal activity concentration (AC50) in [4] is 87.7 µM (active). Besides, the outcome in experiment [5] and in experiment [8] was inactive.
Regarding `FC(F)(F)C(F)(F)C(F)(F)C(F)(F)C(F)(F)C(F)(F)CCI`, the result in experiment [4], in experiment [5] and in [8] was inactive.
Turning to `C1CCC(SSC2CCCCC2)CC1`, the AC50 in [4] was 77.7 µM (active); in [5], 78.3 µM (active); in experiment [8], 92.3 µM (active).
For the compound `Cc1cccc(Nc2cc(Cl)nc(SCC(=O)O)n2)c1C`, the call in [4], in experiment [5] and in [6] was inactive.
